{"source": "the supplement of paper PMC8728848", "assay_in_all_cases": "glycan array binding signal (z-score within array); higher = stronger binding", "details_in_all_cases": "glycan notation: IUPAC condensed, linker removed", "key": {"3dGal(b1-4)Glc": {"target": "3dGal(b1-4)Glc", "in_short": "(§1)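 Glycan array binding is given as a within-array Z-score, which can be read as non-binding when negative. The arrays, 3228 of them, came from the Consortium for Functional Glycomics database and were retained only where the protein sequence was available. Z-scores were averaged across arrays of the same protein sequence at different concentrations or buffers and across linkers.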"}, "[1]": {"target": "Ara(a1-5)Ara(a1-5)Ara(a1-5)Ara(a1-5)Ara(a1-5)Ara(a1-5)Ara", "in_short": "as §1"}, "[2]": {"target": "Fuc(a1-2)Gal(b1-3)[Fuc(a1-4)]GlcNAc(b1-3)[Fuc(a1-3)[Gal(b1-4)]GlcNAc(b1-6)]Gal(b1-4)Glc", "in_short": "as §1"}, "[3]": {"target": "Fuc(a1-3)[3dGal(b1-4)]Glc", "in_short": "as §1"}, "[4]": {"target": "Fuc(a1-3)[Gal(b1-4)]GlcNAc(b1-3)Gal(b1-4)[Fuc(a1-3)]Glc", "in_short": "as §1"}, "Gal(a1-4)Gal(b1-4)GlcNAc": {"target": "Gal(a1-4)Gal(b1-4)GlcNAc", "in_short": "as §1"}, "[5]": {"target": "Gal(b1-3)GalNAc(b1-4)Gal(b1-4)Glc", "in_short": "as §1"}, "Gal(b1-4)GlcNAc(b1-3)Fuc": {"target": "Gal(b1-4)GlcNAc(b1-3)Fuc", "in_short": "as §1"}, "[6]": {"target": "Gal(b1-4)GlcNAc(b1-3)Gal(b1-4)Glc", "in_short": "as §1"}, "Gal(b1-6)GalNAc": {"target": "Gal(b1-6)GalNAc", "in_short": "as §1"}, "GalNAc(b1-4)Gal(b1-4)Glc": {"target": "GalNAc(b1-4)Gal(b1-4)Glc", "in_short": "as §1"}, "[7]": {"target": "Glc(a1-4)Glc(a1-4)Glc(a1-4)Glc(a1-4)Glc(a1-4)Glc(a1-4)Glc(a1-4)Glc", "in_short": "as §1"}, "Glc(a1-6)Glc": {"target": "Glc(a1-6)Glc", "in_short": "as §1"}, "[8]": {"target": "Glc(a1-6)Glc(a1-4)Glc(a1-4)Glc", "in_short": "as §1"}, "[9]": {"target": "Glc(a1-6)Glc(a1-6)Glc(a1-6)Glc", "in_short": "as §1"}, "[10]": {"target": "Glc(a1-6)Glc(a1-6)Glc(a1-6)Glc(a1-6)Glc", "in_short": "as §1"}, "[11]": {"target": "Glc(b1-6)Glc(b1-6)Glc(b1-6)Glc(b1-6)Glc(b1-6)Glc(b1-6)Glc(b1-6)Glc", "in_short": "as §1"}, "GlcA(b1-3)Gal": {"target": "GlcA(b1-3)Gal", "in_short": "as §1"}, "[12]": {"target": "GlcA(b1-3)GlcNAc(b1-4)GlcA(b1-3)GlcNAc(b1-4)GlcA(b1-3)GlcNAc(b1-4)GlcA(b1-3)GlcNAc(b1-4)GlcA(b1-3)GlcNAc(b1-4)GlcA(b1-3)GlcNAc(b1-4)GlcA(b1-3)GlcNAc", "in_short": "as §1"}, "[13]": {"target": "GlcNAc(b1-2)Man(a1-3)[GlcNAc(b1-2)Man(a1-6)]Man", "in_short": "as §1"}, "[14]": {"target": "GlcNAc(b1-2)[GlcNAc(b1-4)]Man(a1-3)[GlcNAc(b1-2)[GlcNAc(b1-6)]Man(a1-6)]Man(b1-4)GlcNAc(b1-4)GlcNAc", "in_short": "as §1"}, "GlcNAc(b1-3)Fuc": {"target": "GlcNAc(b1-3)Fuc", "in_short": "as §1"}, "[15]": {"target": "GlcNAc(b1-3)[GlcNAc(b1-6)]Gal", "in_short": "as §1"}, "[16]": {"target": "HexA6S(a1-4)GlcNS6S(a1-4)IdoA2S(a1-4)GlcNS6S(a1-4)IdoA2S(a1-4)GlcNS6S(a1-4)IdoA2S(a1-4)GlcNS6S(a1-4)IdoA2S(a1-4)GlcNS6S(a1-4)IdoA2S(a1-4)GlcNS6S(a1-4)IdoA2S(a1-4)GlcNS6S", "in_short": "as §1"}, "[17]": {"target": "Kdn(a2-3)Gal(b1-3)GalNAc(b1-4)[Kdn(a2-3)]Gal(b1-4)Glc", "in_short": "as §1"}, "Kdn(a2-6)Gal": {"target": "Kdn(a2-6)Gal", "in_short": "as §1"}, "[18]": {"target": "Man(a1-3)Man(a1-6)[Man(a1-3)]Man(b1-4)GlcNAc(b1-4)GlcNAc", "in_short": "as §1"}, "Neu(a2-6)Gal(b1-4)Glc": {"target": "Neu(a2-6)Gal(b1-4)Glc", "in_short": "as §1"}, "[19]": {"target": "Neu5Ac(a2-3)4dGal(b1-4)[Fuc(a1-3)]GlcNAc(b1-3)Gal", "in_short": "as §1"}, "[20]": {"target": "Neu5Ac(a2-3)6dGal(b1-4)[Fuc(a1-3)]GlcNAc(b1-3)Gal", "in_short": "as §1"}, "[21]": {"target": "Neu5Ac(a2-3)Gal(b1-3)GalNAc6S(b1-4)Gal(b1-4)Glc", "in_short": "as §1"}, "[22]": {"target": "Neu5Ac(a2-3)Gal(b1-3)GlcNAc(b1-3)[Fuc(a1-3)[Gal(b1-4)]GlcNAc(b1-6)]Gal(b1-4)Glc", "in_short": "as §1"}, "[23]": {"target": "Neu5Ac(a2-3)Gal(b1-3)[Neu5Ac(a2-6)]GalNAc(b1-4)Gal(b1-4)Glc", "in_short": "as §1"}, "[24]": {"target": "Neu5Ac(a2-3)Gal(b1-4)[Fuc(a1-3)]Glc", "in_short": "as §1"}, "[25]": {"target": "Neu5Ac(a2-3)[GalNAc(b1-6)]Gal(b1-4)Glc", "in_short": "as §1"}, "[26]": {"target": "Neu5Ac(a2-6)Gal(b1-4)GlcNAc(b1-3)[Neu5Ac(a2-6)Gal(b1-4)GlcNAc(b1-6)]Gal(b1-4)Glc", "in_short": "as §1"}, "Neu5Ac(a2-6)Glc6S": {"target": "Neu5Ac(a2-6)Glc6S", "in_short": "as §1"}, "Neu5Ac(a2-6)GlcNAc6S": {"target": "Neu5Ac(a2-6)GlcNAc6S", "in_short": "as §1"}, "[27]": {"target": "Xyl(b1-2)[Man(a1-3)][Man(a1-6)]Man(b1-4)GlcNAc(b1-4)[Fuc(a1-3)]GlcNAc", "in_short": "as §1"}}, "note": "The entries come from a sample that favours the strongest signals as a whole.", "data": [{"binder": "HysACBM (Streptococcus pneumoniae), Q54873 (protein) KNLVENGDFGQTEDGSSPWTGSKAQGWSAWVDQKNSADASTRVIEAKDGAITISSHEKLRAALHRMVPIEAKKKYKLRFKIKTDNKIGIAKVRIIEESGKDKRLWNSATTSGTKDWQTIEADYSPTLDVDKIKLELFYETGTGTVSFKDIELVEVADQLS", "values": [{"measurement": "glycan array binding signal (z-score)", "setting": "3dGal(b1-4)Glc", "value": -0.091}, {"measurement": "glycan array binding signal (z-score)", "setting": "[1]", "value": -0.091}, {"measurement": "glycan array binding signal (z-score)", "setting": "[2]", "value": 0.584}, {"measurement": "glycan array binding signal (z-score)", "setting": "[3]", "value": -0.091}, {"measurement": "glycan array binding signal (z-score)", "setting": "[4]", "value": 0.007}, {"measurement": "glycan array binding signal (z-score)", "setting": "Gal(a1-4)Gal(b1-4)GlcNAc", "value": -0.091}, {"measurement": "glycan array binding signal (z-score)", "setting": "[5]", "value": 0.174}, {"measurement": "glycan array binding signal (z-score)", "setting": "Gal(b1-4)GlcNAc(b1-3)Fuc", "value": 0.281}, {"measurement": "glycan array binding signal (z-score)", "setting": "[6]", "value": -0.091}, {"measurement": "glycan array binding signal (z-score)", "setting": "Gal(b1-6)GalNAc", "value": -0.064}, {"measurement": "glycan array binding signal (z-score)", "setting": "GalNAc(b1-4)Gal(b1-4)Glc", "value": 0.321}, {"measurement": "glycan array binding signal (z-score)", "setting": "[7]", "value": 0.776}, {"measurement": "glycan array binding signal (z-score)", "setting": "Glc(a1-6)Glc", "value": -0.091}, {"measurement": "glycan array binding signal (z-score)", "setting": "[8]", "value": -0.059}, {"measurement": "glycan array binding signal (z-score)", "setting": "[9]", "value": -0.091}, {"measurement": "glycan array binding signal (z-score)", "setting": "[10]", "value": -0.091}, {"measurement": "glycan array binding signal (z-score)", "setting": "[11]", "value": -0.091}, {"measurement": "glycan array binding signal (z-score)", "setting": "GlcA(b1-3)Gal", "value": 0.267}, {"measurement": "glycan array binding signal (z-score)", "setting": "[12]", "value": 21.5}, {"measurement": "glycan array binding signal (z-score)", "setting": "[13]", "value": -0.091}, {"measurement": "glycan array binding signal (z-score)", "setting": "[14]", "value": 0.264}, {"measurement": "glycan array binding signal (z-score)", "setting": "GlcNAc(b1-3)Fuc", "value": -0.05}, {"measurement": "glycan array binding signal (z-score)", "setting": "[15]", "value": -0.091}, {"measurement": "glycan array binding signal (z-score)", "setting": "[16]", "value": -0.091}, {"measurement": "glycan array binding signal (z-score)", "setting": "[17]", "value": -0.091}, {"measurement": "glycan array binding signal (z-score)", "setting": "Kdn(a2-6)Gal", "value": -0.091}, {"measurement": "glycan array binding signal (z-score)", "setting": "[18]", "value": -0.091}, {"measurement": "glycan array binding signal (z-score)", "setting": "Neu(a2-6)Gal(b1-4)Glc", "value": 0.823}, {"measurement": "glycan array binding signal (z-score)", "setting": "[19]", "value": -0.091}, {"measurement": "glycan array binding signal (z-score)", "setting": "[20]", "value": -0.045}, {"measurement": "glycan array binding signal (z-score)", "setting": "[21]", "value": -0.091}, {"measurement": "glycan array binding signal (z-score)", "setting": "[22]", "value": -0.091}, {"measurement": "glycan array binding signal (z-score)", "setting": "[23]", "value": -0.054}, {"measurement": "glycan array binding signal (z-score)", "setting": "[24]", "value": -0.091}, {"measurement": "glycan array binding signal (z-score)", "setting": "[25]", "value": -0.091}, {"measurement": "glycan array binding signal (z-score)", "setting": "[26]", "value": -0.091}, {"measurement": "glycan array binding signal (z-score)", "setting": "Neu5Ac(a2-6)Glc6S", "value": -0.091}, {"measurement": "glycan array binding signal (z-score)", "setting": "Neu5Ac(a2-6)GlcNAc6S", "value": -0.091}, {"measurement": "glycan array binding signal (z-score)", "setting": "[27]", "value": -0.091}]}]}
